Data taken from PubChem BioAssay AID504725 (Broad Institute, 2011).
Measured potencies and affinities stand elsewhere. The source made the active and inactive calls. How the calls were made is not given here.

molecular target: KSHV LANA C-terminal domain (residues 932-1162) binding to LBS DNA (UniProt O40947); test: inhibitors of C-LANA binding to LBS DNA, dose response, biochemical, fluorescence polarization, cherry-picked samples (AID 504725); conditions: MBP-C-LANA / FAM-LBS DNA fluorescence polarization; series mostly up to 35 µM

SMILES | outcome
COCCNC(=O)Cn1cc(/C=C2\C(=O)NC(=O)N(c3cccc(C)c3C)C2=O)c2ccccc21 | inactive
CC(Cc1ccccc1)NC(=O)NC(C)Cc1ccccc1 (stereo not drawn) | inactive
CCOC(=O)c1c(/N=C/c2c(O)n(-c3cccc(C)c3)c(=O)[nH]c2=O)sc2c1CCCC2 | inactive
CC(C)CC(=O)Nc1ccc(S(=O)(=O)N2CC3CC(C2)c2cccc(=O)n2C3)cc1 (stereo not drawn) | inactive
CC(OC(=O)c1cn(C)c2ccccc12)C(=O)N1CCCC1 (stereo not drawn) | inactive
O=c1[nH]c(=O)n(C2CCCCC2)c(O)c1C=Nc1ccc(N2CCOCC2)cc1 | inactive
Cc1cc(=O)oc2cc(OCC(=O)N3CCN(Cc4ccc5c(c4)OCO5)CC3)ccc12 | inactive
CCCCc1ccc(C(=O)O)nc1 | inactive
Cc1cc(OCC(=O)OC(C)(C)C)c2c3c(c(=O)oc2c1)CCC3 | inactive
CN(C)C1C(=O)C(C(N)=O)=C(O)C2(O)C(=O)C3=C(O)c4c(O)cccc4C(C)(O)C3C(O)C12 (stereo not drawn) | inactive
CCn1c(O)c(N=Nc2cccc(S(=O)(=O)N3CCOCC3)c2)c(=O)n(CC)c1=S | inactive
O=c1c2ccccc2nc(/C=C\c2ccccc2[N+](=O)[O-])n1-c1ccccc1O | inactive
COC(=O)C1=C(c2ccc(OC(F)(F)F)cc2)C[C@@H]2CC[C@H]1N2C(=O)NC1CCCCC1 | inactive
